{"source": "PubChem BioAssay (Tox21)", "note": "Records with an inconclusive call do not appear. Calls of active or inactive are those of the source. The call rests on the fitted dose curve. On the % scale 0 is the no-effect control and ±100 the full control effect."}
{"molecular_target": "5-hydroxytryptamine receptor 2A (Homo sapiens) (UniProt P28223)", "sequence (P28223 whole entry, looked up)": "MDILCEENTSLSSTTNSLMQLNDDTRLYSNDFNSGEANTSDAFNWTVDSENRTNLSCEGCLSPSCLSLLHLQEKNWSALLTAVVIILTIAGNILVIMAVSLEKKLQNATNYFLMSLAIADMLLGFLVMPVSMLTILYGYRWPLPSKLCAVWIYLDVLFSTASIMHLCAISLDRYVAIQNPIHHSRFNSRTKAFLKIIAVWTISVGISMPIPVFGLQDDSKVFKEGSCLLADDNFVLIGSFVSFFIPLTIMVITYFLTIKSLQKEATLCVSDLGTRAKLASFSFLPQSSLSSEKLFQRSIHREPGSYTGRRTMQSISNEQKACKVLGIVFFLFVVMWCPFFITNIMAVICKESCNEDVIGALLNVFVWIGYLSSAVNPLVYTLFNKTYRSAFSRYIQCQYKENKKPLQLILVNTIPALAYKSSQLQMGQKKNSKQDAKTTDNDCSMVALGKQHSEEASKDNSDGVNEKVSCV", "experiment": "5-hydroxytryptamine receptor 2A (HTR2A) small molecule agonists, cell-based qHTS assay (AID 1963587); further: nearly all actives have a fitted effect of over 30% in size", "details": "HTR2A-CHO cells, calcium flux fluorescence, agonist mode; series mostly up to 76.8 µM; activation: at the top concentration", "description": "National Center for Advancing Translational Sciences [NCATS]\nDivision of Preclinical Innovation [DPI]\nU.S. Environmental Protection Agency [EPA]\nNational Institutes of Environmental Health Sciences [NIEHS]\nNational Toxicology Program [NTP]\nU.S. Food and Drug Administration [FDA]\nThe HTR2A receptor is a subtype of the 5-HT2 receptor that belongs to the serotonin receptor family and is a G protein-coupled receptor (GPCR). The HTR2A-CHO cell line stably expressing human 5-hydroxytryptamine receptor 2A (HTR2A) can be used for screening agonists of interactions between 5-HT2 and its ligands. The HTR2A-CHO calcium flux assay is a homogeneous fluorescence-based assay for detecting the intracellular calcium level using FDSS kinetic plate reader system.\nHTR2A-CHO cells were dispensed at 2000 cells/3uL/well in 1536-well black-clear bottom plates using a Multidrop Dispenser. After the assay plates were incubated at a 37 C/5% CO2 incubator for 18 h, 3 uL of Dye Loading Buffer was transferred to the assay plate by a Flying Reagent Dispenser. The assay plates were incubated at 37 C for 1h. For agonist mode, 23 nL of compounds dissolved in DMSO, positive controls or DMSO only was transferred to the assay plate by a pin tool. The fluorescence intensity in the plates was measured using FDSS 7000EX kinetic plate reader for 2 min at 1 sec intervals."}
{"smiles": "Oc1ccc(Oc2ccccc2)cc1", "activation": "-10.2% (inactive)"}
{"smiles": "O=C(O)c1cccc(C(=O)O)c1C(=O)O", "activation": "1.47% (inactive)"}
{"smiles": "C=CCCCCCCCCC(=O)OCC", "activation": "-0.307% (inactive)"}
{"smiles": "CCOC(=O)CCCCCCCCC(=O)OCC", "activation": "-0.636% (inactive)"}
{"smiles": "CO[C@@H]1COCC[C@@H]1N[C@@H]1CC[C@@](C(=O)N2CCc3ncc(C(F)(F)F)cc3C2)(C(C)C)C1", "activation": "-3.24% (inactive)"}
{"smiles": "CN(C)CCn1nnnc1SCC1=C(C(=O)O)N2C(=O)[C@@H](NC(=O)Cc3csc(N)n3)[C@H]2SC1", "activation": "0.993% [at 35.6 µM] (inactive)"}
{"smiles": "C=C(C)c1cccc(C(C)(C)N=C=O)c1", "activation": "0.52% (inactive)"}
{"smiles": "CC(C)(C)c1n[nH]c(=S)n(N)c1=O", "activation": "0.137% (inactive)"}
{"smiles": "COc1cc(C(=O)NCCCCCC(=O)O)cc(OC)c1OC", "activation": "-0.167% [at 35.6 µM] (inactive)"}
{"smiles": "Cn1cccc1", "activation": "-0.96% (inactive)"}
{"smiles": "C=CC(=O)OCC(Br)CBr", "note": "(stereo not given)", "activation": "-2.17% (inactive)"}
{"smiles": "CCc1cc(Cc2cc(CC)cc(C(C)(C)C)c2O)c(O)c(C(C)(C)C)c1", "activation": "7.89% (inactive)"}
{"smiles": "CCOC(=O)COC(=O)c1ccccc1C(=O)OCC", "activation": "-5.88% (inactive)"}
{"smiles": "CN(C)CCC=C1c2ccccc2C=Cc2ccccc21", "activation": "-0.568% [at 35.6 µM] (inactive)"}
{"smiles": "CC(=O)CC(=O)OC(C)(C)C", "activation": "-1.55% (inactive)"}
{"smiles": "CC(CNC1CCCCC1)OC(=O)c1ccccc1", "note": "(stereo not given)", "activation": "-2.65% [at 35.6 µM] (inactive)"}
{"smiles": "O=CNNC=O", "activation": "0.0357% (inactive)"}
{"smiles": "CN(C)C/C=C(/c1ccc(Br)cc1)c1cccnc1", "activation": "-0.197% [at 35.6 µM] (inactive)"}
{"smiles": "Cc1ccc2sc3cccc(C)c3c2c1", "activation": "2.7% (inactive)"}
{"smiles": "CCCC(=O)C(CC)Sc1ccoc1C", "note": "(stereo not given)", "activation": "-14.5% (inactive)"}
{"smiles": "Cc1ccco1", "activation": "-0.436% (inactive)"}
{"smiles": "[O]=[Bi]", "activation": "0.438% [at 7.02 µM] (inactive)"}
{"smiles": "COc1cccc(O)c1", "activation": "-1.05% (inactive)"}
{"smiles": "CCC=CC#N", "activation": "-1.43% (inactive)"}
{"smiles": "CC1c2ccccc2CN1NC(=O)c1ccc(Cl)c(S(N)(=O)=O)c1", "note": "(stereo not given)", "activation": "0.988% [at 35.6 µM] (inactive)"}
{"smiles": "Cc1c(N)cccc1Cl", "activation": "-0.246% (inactive)"}
{"smiles": "C=CCc1ccccc1OCC(O)CNC(C)C", "note": "(stereo not given)", "activation": "-2.84% [at 35.6 µM] (inactive)"}
{"smiles": "CCOC(=O)Nc1ccc(NCc2ccc(F)cc2)nc1N", "activation": "-2.46% [at 35.6 µM] (inactive)"}
{"smiles": "CC1=CC(=O)CC(C)(C)C1(O)/C=C/C(C)=C\\C(=O)O", "note": "(stereo not given)", "activation": "-0.0183% (inactive)"}
{"smiles": "CN(C[C@@H](CC[N+]12CCC(C3CCCCC3)(CC1)CC2)c1ccc(Cl)c(Cl)c1)C(=O)c1cc(C(F)(F)F)cc(C(F)(F)F)c1", "activation": "-1.94% (inactive)"}
{"smiles": "CC1=C2[C@@H]([C@H](C)CC[C@H]2/C=C(\\C)C(=O)O)[C@H](O)C1", "activation": "-0.0772% (inactive)"}
{"smiles": "OCCC(F)(F)C(F)(F)C(F)(F)C(F)(F)C(F)(F)C(F)(F)C(F)(F)C(F)(F)F", "activation": "-0.319% (inactive)"}
{"smiles": "O=C(O)c1cc(C(=O)O)c(C(=O)O)cc1C(=O)O", "activation": "-0.828% (inactive)"}
{"smiles": "CC(c1cc(C(C)(C)C)cc(C(C)(C)C)c1O)c1cc(C(C)(C)C)cc(C(C)(C)C)c1O", "activation": "4.28% (inactive)"}
{"smiles": "CC(O)CN(CCCN(C)C)CCCN(C)C", "note": "(stereo not given)", "activation": "-1.71% (inactive)"}
{"smiles": "CCn1c2ccccc2c2cc([N+](=O)[O-])ccc21", "activation": "-2.11% (inactive)"}
{"smiles": "CCOC(=O)C(=O)c1csc(NC=O)n1", "activation": "-1.25% [at 35.6 µM] (inactive)"}
{"smiles": "O=C(CCc1ccc(O)cc1)c1c(O)cc(O)cc1O", "activation": "0.818% (inactive)"}
{"smiles": "Cc1cccc([N+](=O)[O-])c1C(=O)O", "activation": "-1.15% (inactive)"}
{"smiles": "Cc1ccc2c(Cl)cc(Cl)c(O)c2n1", "activation": "-1.23% [at 35.6 µM] (inactive)"}
